This is an account of results in PubChem BioAssay AID686979 (National Center for Advancing Translational Sciences (NCATS), 2013).

Out of some 420,000 compounds screened, about 50,000 (12%) were called active. Roughly 26% stayed inconclusive and do not appear here. The call rests on the fitted dose curve; in most records, active means well fitted inhibition curve with a large enough effect; inconclusive means small, poorly fitted or top-dose-only effect; inactive means flat fitted curve, though single readings scatter. Shown is part of a subset that was picked to be rich in actives. Where a call stands in place of a potency, no number is given.
Potency means the concentration at half of the fitted maximal effect.

The experiment is described as follows: qHTS for Inhibitors of human tyrosyl-DNA phosphodiesterase 1 (TDP1): qHTS in cells in presence of CPT. Further: nearly all actives have a fitted effect of over 55% in size. The note with it: chicken DT40 Tdp1-/-;hTDP1 cells + 20 nM CPT, ATP luminescence, 48 h; series mostly up to 46.2 µM. Summed up: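 Chicken DT40 Tdp1-/- cells complemented with human TDP1, 400 cells/well, exposed to compounds plus 20 nM camptothecin for at least 48 h at 37 C; viability read as ATP content by CellTiter-Glo luminescence.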
A general note: In qHTS, concentration-response curves come from the screen itself.
With `COCCSc1nnc(NC(=O)c2cc(OC)c(OC)cc2[N+](=O)[O-])s1`, the Potency entry was “inactive”. As to `OC(COc1ccc(F)cc1Cl)CN1CCc2ccccc2C1` (stereo not given), the Potency is 20.6 µM (active).

Turning to `Nc1ccc(C(=O)N2CCN(S(=O)(=O)c3ccc(Cl)cc3)CC2)cc1[N+](=O)[O-]`, the Potency entry was “inactive”. For the compound `O=C(COC(=O)c1cc(S(=O)(=O)N2CCOCC2)ccc1F)NC1CC1`, the Potency result was “inactive”.

Consider `CCC(C)[C@H](NC(=O)N1CCn2c1nc1ccccc12)C(=O)NCc1ccc(OC)cc1` (stereo not given in full), for which the Potency is 20.6 µM (active). Regarding `C=CCOc1cccc(C2C(C(=O)c3ccc(C)o3)=C(O)C(=O)N2CCCn2ccnc2)c1` (stereo not given), the Potency entry was “inactive”.

Consider `O=C(CCc1ccccc1)Nc1cccc(-c2nnc(-c3ccco3)o2)c1`, for which the Potency is 25.9 µM (active).

For `O=C(NCCC1CCCCN1S(=O)(=O)c1cccs1)C(=O)Nc1ccc(F)cc1F` (stereo not given), the Potency was 2.91 µM (active).

Consider `CCc1ccc(NC(=O)CSc2nc3c([nH]c4ccccc43)c(=O)n2-c2cccc(OC)c2)cc1`, for which the Potency result is “inactive”. As to `Cc1ccc(C)c(OCCC(=O)OCC(=O)N2CCN(c3ccccc3)CC2)c1`, the Potency entry is “inactive”. Turning to `COc1cc2c(cc1OC)CN(C(=O)c1ccc(S(=O)(=O)N3CCCCCC3)cc1)CC2`, the Potency was 20.6 µM (active).

For `Nc1nc(NC(=O)/C=C/c2ccccc2)nn1-c1ccccc1`, the Potency entry is “inactive”. Consider `CC1CN(Cc2ccco2)C(=S)N(c2ccccc2)C1=O` (stereo not given), for which the Potency result was “inactive”.

On to `Cc1ccc(Cl)cc1N1CCN(C(=O)c2cn(C)c3ccc(S(=O)(=O)N(C)C4CCCCC4)cc3c2=O)CC1`, for which the Potency entry is “inactive”. The entry for `O=C(NCC(=O)N(c1ccccc1)C(C(=O)NCC1CCCO1)c1ccccc1)c1cccs1` (stereo not given) is “inactive”. In the case of `Cc1cc(Cl)ccc1C(=O)C1CCCN(C(=O)c2ccc3c(c2)OCO3)C1` (stereo not given) it was 10.3 µM (active); in that of `CC(NC(=O)CN(C)S(=O)(=O)c1ccc(F)cc1)C1CC2CCC1C2` (stereo not given), “inactive”. With `CC(=O)O[C@H]1CC[C@@]2(C)C(=CC[C@@H]3[C@@H]2CC[C@]2(C)C(c4cccnc4)=CC[C@@H]32)C1`, the Potency result was “inactive”. The entry for `O=c1[nH]c2c(c(=O)n1-c1ccccc1)CCO2` is “inactive”; for `O=c1[nH]nc(SCCS(=O)(=O)c2ccc(F)cc2)n1-c1ccccc1C(F)(F)F` it is 23.1 µM (active); for `CCOC(=O)c1cccc(NC(=O)c2ccc(F)cc2F)c1` it is “inactive”. Turning to `CCC(=O)Nc1ccc(-c2ccc(N3CCCCC3)nn2)cc1`, the Potency entry is “inactive”. Turning to `COc1ccc(CC(=O)N/N=C(\C)c2ccccn2)cc1`, the Potency is 3.66 µM (active). For the compound `CCOC(=O)N1CCC(=NNC(N)=O)CC1`, the Potency result is “inactive”. With `O=C(NNC(=O)c1cc(S(=O)(=O)N2CCCCC2)ccc1Cl)c1ccccc1O`, the Potency is 23.1 µM (active). In the case of `Cc1nc(COc2cccc(Cl)c2)sc1C(=O)/C=C/N(C)C`, the Potency result was “inactive”. With `CCc1cccc(CC)c1NC(=O)Cn1c(=O)c(-c2cc(C)ccc2NC(C)=O)nc2ccccc21`, the Potency result was “inactive”. `C=CCn1c(SCc2ccc(C(=O)NCCO)cc2)nc2ccccc2c1=O`: the Potency entry is “inactive”. In the case of `COc1cc2c(cc1OC)[C@@H](Cc1cc(OC)c(OC)c(OC)c1)[N+](C)(CCCOC(=O)CC/C=C/CCC(=O)OCCC[N+]1(C)CCc3cc(OC)c(OC)cc3[C@H]1Cc1cc(OC)c(OC)c(OC)c1)CC2` (stereo not given in full) it was “inactive”; in that of `CCOc1ccc(NS(=O)(=O)c2ccc(C)c(C(N)=O)c2)cc1`, 20.6 µM (active).

Consider `COc1cc(CN2CCNC(=O)C2CC(=O)NCCc2ncccc2C)cc(OC)c1` (stereo not given), for which the Potency entry is “inactive”. `CN1CCn2cnc(C(=O)NCC(=O)OC(C)(C)C)c2C1=O`: the Potency entry is “inactive”.

As for `COC(=O)c1ccccc1SC1CC(=O)N(c2cccc(C)c2)C1=O` (stereo not given), the Potency is 9.2 µM (active). As to `COc1ccc(F)c(CN2CCC3(CCC(CNC(=O)c4ccn(C)n4)O3)CC2)c1` (stereo not given), the Potency entry was “inactive”. With `O=C(NCc1ccccn1)[C@@H]1CCCN1C(=O)[C@@H]1CCCN1C(=O)c1ccccc1`, the Potency result was “inactive”. For the compound `CC1CCCCC1NC(=O)c1cc(=O)[nH]c2ccccc12` (stereo not given), the Potency result is “inactive”.

With `Cc1noc(C)c1S(=O)(=O)N(C)C[C@H]1Oc2c(NC(=O)Nc3ccc4c(c3)OCO4)cccc2C(=O)N([C@H](C)CO)C[C@@H]1C`, the Potency result was “inactive”.

In the case of `CC(C)CCN(C(=O)c1csnn1)C(C(=O)NC1CCCC1)c1ccccc1` (stereo not given), the Potency entry is “inactive”. Consider `O=[N+]([O-])c1cccc(S(=O)(=O)NCc2ccccn2)c1`, for which the Potency entry is “inactive”. As to `CCn1cc(CN2CCC(C(=O)Nc3cccc(-c4cccc(Cl)c4)c3)CC2)cn1`, the Potency was 16.4 µM (active). On to `Cc1ccc(C(=O)CN2C(=O)NC3(CCOc4ccccc43)C2=O)s1` (stereo not given), for which the Potency result is “inactive”. On to `CC(CN1CCOCC1)OC(=O)c1ccc(Cl)cc1Cl` (stereo not given), for which the Potency result was “inactive”. As to `COc1ccc(C(=O)CSc2nccc(=O)[nH]2)cc1`, the Potency entry was “inactive”. The entry for `Nc1nc(SC23CC4CC(CC(C4)C2)C3)ns1` is “inactive”; for `Cc1nn(-c2ccccc2)c2c1C(c1ccc(F)cc1)C(C#N)=C(N)O2` (stereo not given) it is “inactive”; for `COC(=O)c1ccc(NC(=O)c2cc(S(=O)(=O)N3CCC(C)CC3)cn2C)cc1` it is “inactive”. As to `Cc1ccc(C(CC(=O)O)Nc2nc(N3CCCCC3)nc(N3CCCCC3)n2)cc1` (stereo not given), the Potency result is “inactive”. As to `CC(Oc1ccc(F)cc1)C(=O)Nc1cc(S(=O)(=O)N2CCOCC2)ccc1N1CCN(C)CC1` (stereo not given), the Potency entry was “inactive”. Take `O=C1NC[C@@H](Cc2ccc(O)cc2)N(CCc2cccc(F)c2)C1=O`: the Potency result is “inactive”. `COc1ccc(CCNC(=O)CCCn2c(=O)c3ccccc3n(Cc3ccc(C)cc3)c2=O)cc1OC`: the Potency is 23.1 µM (active). `CCOc1c(OC)cccc1C(=O)NCC1(c2ccccc2)CCCC1`: the Potency is 5.8 µM (active). Take `CCN(CCO)C(=S)Nc1cc(C(=O)OC)ccc1C(=O)OC`: the Potency entry was “inactive”. Regarding `CC1CN(Cc2ccccc2)C(=S)NC1=O` (stereo not given), the Potency result was “inactive”. On to `COc1cccc(CNC(=O)CN2C(=O)CCc3cc(S(=O)(=O)N4CCOCC4)ccc32)c1`, for which the Potency entry was “inactive”. Take `Cc1ncc([N+](=O)[O-])n1CCOC(=O)c1ccc(Br)cc1`: the Potency result was “inactive”. Regarding `O=c1c(Cl)c(NC2CC2)cnn1-c1ccccc1`, the Potency entry was “inactive”.

`Cc1ccccc1NC(=O)N1CCCC1C(=O)NCc1ccccc1` (stereo not given): the Potency entry is “inactive”. Turning to `CCOc1ccc(CNC(=O)CCC(=O)N2CCSc3ccccc32)cc1`, the Potency entry is “inactive”. Turning to `CCOC(=O)N1CCC(NC(=O)c2cnn(-c3cccc(C)c3)c2C2CCN(C(=O)OC(C)(C)C)CC2)CC1`, the Potency was 23.1 µM (active). With `COc1ccccc1NC(=O)CSc1nnc(Cc2cccn2C)n1-c1ccc(F)cc1`, the Potency entry is “inactive”. Consider `O=C(N/N=C/c1ccccc1O)/C(=C/c1ccccc1)CCO`, for which the Potency was 3.26 µM (active). As to `Cc1ccc(CNCc2ccc3c(c2)OCO3)c(C)c1`, the Potency entry is “inactive”. On to `CC(=O)NC(CC(=O)Nc1ccc(S(=O)(=O)N2CCOCC2)cc1)c1ccccc1` (stereo not given), for which the Potency entry was “inactive”. For the compound `COc1cc(NC(=O)c2ccccc2)c(OC)cc1NC(=O)Cc1ccccc1`, the Potency result was “inactive”. Regarding `COc1cc(C(=O)N2CCC(c3ccncc3)CC2)cc(OC)c1OC`, the Potency entry is “inactive”.

As to `COc1cccc(C(=O)Nc2cc3c(cc2Br)OCCCO3)c1`, the Potency result is “inactive”. In the case of `CCCn1c(NCc2ccccc2F)nc2ccccc21`, the Potency entry was “inactive”. The entry for `CCOc1c(OC)cc(C2C(C#N)=C(N)Oc3n[nH]c(-c4ccncc4)c32)cc1OC` (stereo not given) is “inactive”; for `COCCNC(=O)c1ccc2nc(Cc3ccc(OC)c(OC)c3)oc2c1` it is “inactive”. Regarding `COCCN1C2=C(COC(C)(C)C2)C(=S)NC1c1ccccc1` (stereo not given), the Potency entry was “inactive”. In the case of `Cc1ccc(Nc2nc(CSc3nnnn3-c3ccccc3)cc(=O)[nH]2)cc1` it was 23.1 µM (active); in that of `CC(=O)Nc1cccc(NC(=O)CSc2cn(CC(=O)N3CCCC3)c3ccccc23)c1`, “inactive”; in that of `CS(=O)(=O)N1CCc2cc(C(=O)Nc3ccccc3)ccc21`, “inactive”. `COc1ccc(NC(=O)CN(C)C(=O)c2n[nH]c3ccccc23)cc1`: the Potency result was “inactive”. Consider `O=C(N/C(=C\c1ccc(O)cc1)C(=O)N1CCCCC1)c1ccccc1`, for which the Potency result is “inactive”. With `COc1ccccc1OC(C)C(=O)Nc1ccc(S(=O)(=O)Nc2nccs2)cc1` (stereo not given), the Potency result is “inactive”. As for `O=C(O)c1ccccc1C(=O)NC1=NN(c2ccccc2)CC1`, the Potency result is “inactive”. On to `CN(C(=O)CN1C(=O)CCSc2ccc(S(=O)(=O)N3CCCC3)cc21)c1ccccc1`, for which the Potency result is “inactive”. Take `O=C(C[C@H]1C[C@H]2c3cc(NS(=O)(=O)c4ccc(F)cc4)ccc3O[C@H]2[C@H](CO)O1)NCc1cc(F)ccc1F`: the Potency is 16.4 µM (active). On to `Cc1sc(C2C(C#N)=C(N)N(c3cccc(Cl)c3)C3=C2C(=O)CCC3)cc1CN1CCOCC1` (stereo not given), for which the Potency entry was “inactive”. For the compound `Cc1nn(Cc2ccccc2)c(C)c1CNC(=O)c1ccc(F)c(S(=O)(=O)N2CCOCC2)c1`, the Potency entry is “inactive”. Consider `O=C(Nc1ccc(-n2cccn2)cc1)C1CCN(Cc2ccsc2)CC1`, for which the Potency result was “inactive”. For the compound `Cc1ccc(Cl)cc1NC(=O)COC(=O)C1CCCCC1`, the Potency result was “inactive”.

Regarding `O=C(COc1cccnc1[N+](=O)[O-])Nc1ccc(Cl)cc1F`, the Potency entry was “inactive”. As to `Cn1c(SCC(=O)C(C)(C)C)nnc1-c1ccccn1`, the Potency entry is “inactive”. The entry for `CC1(C)CC(=O)c2cc(C(=O)NCc3ccccc3)c(=O)[nH]c2C1` is “inactive”; for `COc1ccc(-c2nn(CC(=O)NC3CCCC3)c3c2cnc2ccc(F)cc23)cc1` it is “inactive”; for `Cc1ccccc1CSCCNC(=O)c1ccc(N(C)S(=O)(=O)c2ccccc2)cc1` it is 18.4 µM (active). Regarding `C=CCn1cc(Cl)cc(C(=O)Nc2ccccc2)c1=O`, the Potency entry was “inactive”. For `Cc1noc(C)c1-c1ccc(C(=O)NCc2ccncc2)c2occc12`, the Potency was 9.2 µM (active). The entry for `N#C/C(C(=O)N1CCOCC1)=C1/SC(Cc2ccc(F)cc2)C(=O)N1c1ccccc1` (stereo not given) is “inactive”; for `COc1ccccc1NC(=O)c1cc(Cl)nc2ccccc12` it is “inactive”. In the case of `CC1CCN(c2ccc([N+](=O)[O-])cc2C(N)=O)CC1` it was “inactive”; in that of `Cc1nccn1CCCNC(=O)CC1C(=O)NCCN1Cc1ccc(Cl)c(F)c1` (stereo not given), “inactive”. With `Cc1ccc(CNC(=O)CCc2c(C)nc3c(c(C)nn3-c3ccccc3)c2C)cc1`, the Potency entry is “inactive”.

For the compound `Brc1ccc(-c2noc(-c3ccccc3)n2)o1`, the Potency entry was “inactive”.

Take `Cc1[nH]c2ccccc2c1C(=O)C(=O)N(C)c1ccccc1`: the Potency result is “inactive”. `Cc1ccccc1N1CC(C(=O)Nc2nnc(SCCC3OCCO3)s2)CC1=O` (stereo not given): the Potency result is “inactive”. Regarding `O=C(NCc1ccc2c(c1)OCO2)c1sccc1Br`, the Potency result was “inactive”. `CC(=O)Nc1cccc(-c2cc3nc(NCc4cccnc4)n(C)c(=O)c3s2)c1`: the Potency result was “inactive”. In the case of `Cc1ccc(C(=O)OCC(=O)N2CCCCCC2)cc1S(=O)(=O)N1CCOCC1` it was “inactive”; in that of `Cc1ccc(-c2cc(C(=O)N/N=C/C=C/c3ccco3)c3ccccc3n2)cc1C`, 8.2 µM (active); in that of `O=C(CSc1oc(-c2ccccc2)nc1S(=O)(=O)c1ccc(Br)cc1)NC1CCCCC1`, “inactive”.

As for `CCCc1nc2c(c(=O)c3ccccc3n2C)c(=O)n1C1CCCCCC1`, the Potency is 18.4 µM (active). In the case of `Cc1ccc(Cn2c(=O)n(CCCC(=O)NCc3ccccc3Cl)c(=O)c3ccccc32)cc1` it was “inactive”.
